# Results published in the supplement of paper PMC8866396.
# ± gives the standard deviation of the averaged measurements.
# Assays:
# [1] = test system: IL-6-GFP PC-9GR; test: cell viability (CCK-8 OD) relative to DMSO control (fraction of control); higher = more viable cells; conditions: compound concentration: 10 uM; treatment time: 48 h
# Procedure, shortened: (§1)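 A purchased 510-compound library was screened at a final 10 μM for 48 h against PC-9 and PC-9GR lung cancer cells overexpressing IL-6-GFP via a lentiviral construct, seeded at 3000 cells/well in 96-well plates. GFP imaging was done on a parallel plate set. For viability, CCK-8 absorbance was recorded and each well's optical density was divided by that of the vehicle control well. There were two independent replicates.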
# [2] = test system: IL-6-GFP PC-9; test: as above; conditions: compound concentration: 10 uM; treatment time: 48 h
# Procedure, shortened: as §1
SMILES,cell viability [1],cell viability [2]
O=C(/C=C/C=C/c1ccc2c(c1)OCO2)N1CCCCC1 [Piperine],1.33 ± 0.093,1.47 ± 0.33
CC(C)=CCOc1ccc(/C=C/C(=O)c2ccc(OCC=C(C)C)cc2OCC(=O)O)cc1 [Sofalcone],0.969 ± 0.2,1.01 ± 0.23
COc1cc(-c2coc3cc4c(c(OC)c3c2=O)OCO4)cc(OC)c1OC [Irisflorentin],0.826 ± 0.2,1.04 ± 0.12
CC(C)(C)c1ccc(C(=O)CCCN2CCC(OC(c3ccccc3)c3ccccc3)CC2)cc1 [Ebastine],0.62 ± 0.3,0.628 ± 0.031
CC(C)c1c(C(=O)Nc2ccccc2)c(-c2ccccc2)c(-c2ccc(F)cc2)n1CCC(O)CC(O)CC(=O)O (configuration not stated) [atorvastatin],0.904 ± 0.21,0.866 ± 0.015
Cn1nnc2c(C(N)=O)ncn2c1=O [Temozolomide],1.18 ± 0.04,0.6981 ± 0.0048
CC1(C)SC2C(NC(=O)C(c3ccccc3)S(=O)(=O)[O-])C(=O)N2C1C(=O)[O-].[Na+].[Na+] (configuration not stated) [Sulbenicillin Sodium],0.802 ± 0.17,0.857 ± 0.019
Cl.O=C(OCC(O)CO)c1ccccc1Nc1ccnc2cc(Cl)ccc12 (configuration not stated) [Glafenine HCl],1.04 ± 0.32,1.05 ± 0.25
Nc1ccn(C2OC(CO)C(O)C2O)c(=O)n1 (configuration not stated) [Cytarabine],0.816 ± 0.077,0.7893 ± 0.0033
CN(C)N=Nc1[nH]cnc1C(N)=O [Dacarbazine],0.95 ± 0.14,0.8338 ± 0.005
CN1CCC(=C2c3ccccc3CCc3sccc32)CC1.O=C(O)CC(O)C(=O)O [Pizotifen Malate],1.41 ± 0.064,1.22 ± 0.16
"O=C(c1ccc(F)c(F)c1Nc1ccc(I)cc1F)N1CC(O)(C2CCCCN2)C1 (configuration not stated) [Cobimetinib (GDC-0973, RG7420)]",0.7146 ± 0.0029,0.115 ± 0.15
CCOC(=O)c1ccc(C#Cc2ccc3c(c2)C(C)(C)CCS3)nc1 [Tazarotene],1.32 ± 0.14,1.15 ± 0.041
CC#CC(=O)N1CCCC1c1nc(-c2ccc(C(=O)Nc3ccccn3)cc2)c2c(N)nccn12 (configuration not stated) [Acalabrutinib (ACP-196)],1.04 ± 0.36,0.78 ± 0.084
Cc1coc2c1C(=O)C(=O)c1c-2ccc2c1CCCC2(C)C [Tanshinone IIA],1.37 ± 0.095,0.705 ± 0.19
Nc1nc(=O)c2c(CCc3ccc(C(=O)NC(CCC(=O)[O-])C(=O)[O-])cc3)c[nH]c2[nH]1.[Na+].[Na+] (configuration not stated) [Pemetrexed],0.483 ± 0.064,0.635 ± 0.1
O=C(O)c1ccccc1Nc1cccc(C(F)(F)F)c1 [Flufenamic acid],1.15 ± 0.34,1.14 ± 0.15
N#Cc1ccc(C2CCCc3cncn32)cc1 (configuration not stated) [Fadrozole],0.6645 ± 0.0044,1.18 ± 0.074
CNCC(O)C(O)C(O)C(O)CO.Cc1c(Nc2ncccc2C(=O)O)cccc1C(F)(F)F [Flunixin Meglumin],1.15 ± 0.12,0.964 ± 0.087
CCCC1CC(C(=O)NC(C(C)O)C2OC(SC)C(O)C(O)C2O)N(C)C1.Cl (configuration not stated) [Lincomycin HCl],1.13 ± 0.27,0.958 ± 0.048
NCCNc1ccc(NCCN)c2c1C(=O)c1ccncc1C2=O.O=C(O)/C=C\C(=O)O.O=C(O)/C=C\C(=O)O [Pixantrone Maleate],0.168 ± 0.39,0.3518 ± 0.00067

SMILES,cell viability [1],cell viability [2]
Cc1ccc(-c2ncc(Cl)cc2-c2ccc(S(C)(=O)=O)cc2)cn1 [Etoricoxib],0.855 ± 0.092,1.21 ± 0.029
CC(OC1OCCN(Cc2n[nH]c(=O)[nH]2)C1c1ccc(F)cc1)c1cc(C(F)(F)F)cc(C(F)(F)F)c1 (configuration not stated) [Aprepitant],1.01 ± 0.071,0.767 ± 0.041
Cn1c(=O)cc(N2CCCC(N)C2)n(Cc2cc(F)ccc2C#N)c1=O (configuration not stated) [Trelagliptin],1.09 ± 0.15,1.33 ± 0.49
CCCCC1C(=O)N(c2ccccc2)N(c2ccccc2)C1=O [Phenylbutazone],1.34 ± 0.094,1.25 ± 0.053
Cc1nc(Nc2ncc(C(=O)Nc3c(C)cccc3Cl)s2)cc(N2CCN(CCO)CC2)n1.Cl [Dasatinib hydrochloride],0.517 ± 0.025,0.438 ± 0.063
O=C(NCC1CN(c2ccc(N3CCOCC3=O)cc2)C(=O)O1)c1ccc(Cl)s1 (configuration not stated) [Rivaroxaban],0.949 ± 0.11,0.98 ± 0.11
Cn1c(=O)cc(N2CCCC(N)C2)n(Cc2ccccc2C#N)c1=O (configuration not stated) [Alogliptin],0.0419 ± 0.21,1.29 ± 0.11
Cl.N=C1CCCN1Cc1[nH]c(=O)[nH]c(=O)c1Cl.O=c1[nH]c(=O)n(C2CC(O)C(CO)O2)cc1C(F)(F)F.O=c1[nH]c(=O)n(C2CC(O)C(CO)O2)cc1C(F)(F)F (configuration not stated),0.556 ± 0.067,0.812 ± 0.28
"CCCS(=O)(=O)Nc1ccc(F)c(C(=O)c2c[nH]c3ncc(-c4ccc(Cl)cc4)cc23)c1F [Vemurafenib (PLX4032, RG7204)]",1.06 ± 0.1,1.05 ± 0.15
CNC(=O)c1c(C)oc2cc(Oc3ncnc4cc(OC)c(OC)cc34)ccc12 [Fruquintinib],1.04 ± 0.12,1.12 ± 0.08
CC1=C(/C=C/C(C)=C/C=C/C(C)=C/C(=O)Nc2ccc(O)cc2)C(C)(C)CCC1 [Fenretinide],0.47 ± 0.12,0.449 ± 0.14
CC(N)c1ccc(C(=O)Nc2ccnc3[nH]ccc23)cc1.Cl.Cl (configuration not stated),0.973 ± 0.42,0.74 ± 0.23
CC(=O)C1CCC2C3CC(C)C4=CC(=O)CCC4(C)C3C(O)CC12C (configuration not stated) [Medrysone],0.958 ± 0.024,1.15 ± 0.051
CC12CCC(CC1=O)C2(C)C (configuration not stated) [Camphor],1.24 ± 0.3,0.786 ± 0.061
CN(Cc1cnc2nc(N)nc(N)c2n1)c1ccc(C(=O)NC(CCC(=O)O)C(=O)O)cc1 (configuration not stated) [Methotrexate],0.638 ± 0.078,0.54 ± 0.15
CCC1(O)CC2CN(CCc3c([nH]c4ccccc34)C(C(=O)OC)(c3cc4c(cc3OC)N(C=O)C3C(O)(C(=O)OC)C(OC(C)=O)C5(CC)C=CCN6CCC43C65)C2)C1 (configuration not stated) [Vincristine],0.556 ± 0.22,0.631 ± 0.041
"CCC(Nc1ncnc2[nH]cnc12)c1nc2cccc(F)c2c(=O)n1-c1ccccc1 (configuration not stated) [Idelalisib (CAL-101, GS-1101)]",1.27 ± 0.14,0.858 ± 0.15
O=C(O)C1CSCN1 (configuration not stated) [Timonacic],1.19 ± 0.24,1.01 ± 0.15
CC(=O)OC12COC1CC(O)C1(C)C(=O)C(O)C3=C(C)C(OC(=O)C(O)C(NC(=O)OC(C)(C)C)c4ccccc4)CC(O)(C(OC(=O)c4ccccc4)C21)C3(C)C.O.O.O (configuration not stated) [Docetaxel Trihydrate],0.528 ± 0.15,0.631 ± 0.044
CCS(=O)(=O)O.COC(=O)c1ccc2c(c1)NC(=O)/C2=C(\Nc1ccc(N(C)C(=O)CN2CCN(C)CC2)cc1)c1ccccc1 [Nintedanib Ethanesulfonate Salt],0.8 ± 0.075,0.782 ± 0.023
Cn1cc(C2=C(c3cccc(N)c3)C(=O)NC2=O)c2ccccc21,0.303 ± 0.31,0.677 ± 0.15

SMILES,cell viability [1],cell viability [2]
O=S(=O)([O-])CCS.[Na+] [Mesna],1.23 ± 0.2,0.95 ± 0.07
CCC(C)C(=O)OC1CC(O)C=C2C=CC(C)C(CCC(O)CC(O)CC(=O)O)C21 (configuration not stated) [Pravastatin],1.48 ± 0.39,0.999 ± 0.22
NC(=S)N/N=C/c1ncccc1N [Triapine],0.255 ± 0.16,0.287 ± 0.024
COc1cc(Nc2c(C#N)cnc3cc(OCCCN4CCN(C)CC4)c(OC)cc23)c(Cl)cc1Cl [Bosutinib (SKI-606)],0.448 ± 0.011,0.429 ± 0.064
O=C(O)COC(=O)Cc1ccccc1Nc1c(Cl)cccc1Cl [Aceclofenac],1.29 ± 0.4,1.1 ± 0.052
Cl.Cl.O=C(O)COCCN1CCN(C(c2ccccc2)c2ccc(Cl)cc2)CC1 (configuration not stated) [Cetirizine DiHCl],1.08 ± 0.0043,1.02 ± 0.033
NC1CCCCC1N.O=C([O-])C(=O)[O-].[Pt+2] (configuration not stated) [Oxaliplatin],0.678 ± 0.016,1.2 ± 0.099
Cc1nc(Nc2ncc(C(=O)Nc3c(C)cccc3Cl)s2)cc(N2CCN(CCO)CC2)n1.O [Dasatinib Monohydrate],0.687 ± 0.054,0.488 ± 0.059
CC(Oc1cc(-c2cnn(C3CCNCC3)c2)cnc1N)c1c(Cl)ccc(F)c1Cl (configuration not stated),0.43 ± 0.21,0.529 ± 0.15
CN1C(C(=O)Nc2ccccn2)=C(O)c2sc(Cl)cc2S1(=O)=O [Lornoxicam],0.71 ± 0.3,1.1 ± 0.23
CC(=O)c1c(C)c2cnc(Nc3ccc(N4CCNCC4)cn3)nc2n(C2CCCC2)c1=O.O=S(=O)(O)CCO,0.918 ± 0.1,0.811 ± 0.26
CN(C)c1cc(CNCC(C)(C)C)c(O)c2c1CC1CC3C(N(C)C)C(O)=C(C(N)=O)C(=O)C3(O)C(O)=C1C2=O.Cc1ccc(S(=O)(=O)O)cc1 (configuration not stated) [Omadacycline tosylate],1.02 ± 0.039,1.3 ± 0.11
CC(C)Cc1ccc(C(C)C(=O)O)cc1.NCCCCC(N)C(=O)O (configuration not stated) [Ibuprofen Lysine],1.28 ± 0.21,1.25 ± 0.29
CC1(C(=O)O)CCC2(C)CCC3(C)C(=CC(=O)C4C5(C)CCC(OC6OC(C(=O)O)C(O)C(O)C6OC6OC(C(=O)O)C(O)C(O)C6O)C(C)(C)C5CCC43C)C2C1.N.N (configuration not stated) [Diammonium Glycyrrhizinate],1.11 ± 0.22,1.19 ± 0.07
Cn1cnc2c(F)c(Nc3ccc(Br)cc3F)c(C(=O)NOCCO)cc21,0.812 ± 0.043,1.2 ± 0.19
CC1CC2C3CCC4=CC(=O)C=CC4(C)C3(F)C(O)CC2(C)C1(O)C(=O)CO (configuration not stated) [Dexamethasone (DHAP)],1.08 ± 0.058,0.732 ± 0.072
Nc1ccc(F)cc1NC(=O)c1ccc(CNC(=O)/C=C/c2cccnc2)cc1 [Tucidinostat (Chidamide)],0.836 ± 0.38,0.606 ± 0.23
Cl.c1ccc(CN(CC2=NCCN2)c2ccccc2)cc1 [Antazoline HCl],0.998 ± 0.082,1.31 ± 0.11
COc1nc2ccc(Br)cc2cc1C(c1ccccc1)C(O)(CCN(C)C)c1cccc2ccccc12.O=C(O)/C=C/C(=O)O (configuration not stated) [Bedaquiline fumarate],1.18 ± 0.17,1.15 ± 0.067
